Compound activity: PubChem, National Center for Advancing Translational Sciences (NCATS)
Compounds with a hit are over-represented: about 4.6% of the library has one in this group of screens.
D1 antagonist = human D1 dopamine receptor antagonism; P21728; AID 504652; 360,000 compounds, 3.2% hits; HEK293 TREx D1 cells, calcium flux, dopamine EC80; active compounds read low; activity change, negative = inhibition, % at 10 µM; in the data active = activity change below about -30%
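Tetracycline-induced HEK293 Trex D1 cells, force-coupled to calcium, dye-loaded; compounds added and read 180 s, then EC80 dopamine added and calcium flux tracked kinetically another 180 s.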
D1 potentiator = enhances dopamine response at the human D1 receptor; 360,000 compounds, 0.036% hits; HEK293 TREx D1 cells, calcium flux, dopamine EC20 potentiation; potentiation, % at 10 µM; P21728; in the data active = potentiation above about 30%
TRHR enhancer = allosterically enhances the human TRH receptor | 360,000 compounds, 0.66% hits | enhancement, % at 2 µM | TRHR cells, fluo-8 calcium fluorescence, EC20 TRH enhancement | AID 493056 | P34981; in the data active = enhancement above about 30%
Target sequence (P34981 whole entry, looked up): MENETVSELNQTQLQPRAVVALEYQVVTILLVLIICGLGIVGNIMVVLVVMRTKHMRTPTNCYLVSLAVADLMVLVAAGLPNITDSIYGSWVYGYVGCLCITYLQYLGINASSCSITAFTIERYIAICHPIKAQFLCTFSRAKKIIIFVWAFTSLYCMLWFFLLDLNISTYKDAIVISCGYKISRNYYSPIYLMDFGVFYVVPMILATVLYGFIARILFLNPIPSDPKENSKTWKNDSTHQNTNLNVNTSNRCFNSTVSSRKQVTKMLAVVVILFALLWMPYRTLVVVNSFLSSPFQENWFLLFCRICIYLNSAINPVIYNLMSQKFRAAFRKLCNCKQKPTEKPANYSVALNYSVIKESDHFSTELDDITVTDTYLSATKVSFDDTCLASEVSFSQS
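TRHR-expressing cells loaded with fluo-8 calcium dye were read kinetically (ex 480/em 530) during compound addition, then stimulated with an EC20 of TRH (10 nM final). Enhancement of the Gq-mediated intracellular calcium response was scored.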
TRHR agonist = TRH receptor (human) agonism. TRHR cells, calcium flux fluo-8, FDSS agonist mode. activation, % at 2 µM. 360,000 compounds, 0.18% hits. AID 493084. P34981
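Read-out: compound-evoked intracellular calcium rise in TRHR cells, fluo-8 dye, kinetic FDSS fluorescence at 1 s/cycle following a 10-cycle baseline. Cells cultured overnight before dye loading (30 min–1.5 h, RT).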
D1 ag = activates the human D1 dopamine receptor; P21728; 360,000 compounds, 1% hits; activation, % at 2 µM; HEK293 T-REx D1 cells, calcium flux, agonist mode
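Tetracycline-induced HEK293 TREx D1 cells, force-coupled to calcium signalling, were dye-loaded with a no-wash calcium kit. Compound was pin-added after a 10 s baseline. Fluorescence was read kinetically at 1 cycle/s for 180 s, with calcium rises flagged as agonism.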
Numbers stand for hits. Rule as the data show it, unless noted: active = activation above about 30%; inactive = the rest.

What do the screens show for `O=C1C2CCCN2C(=O)N1CCCCN1CCN(c2ccc(F)cc2)CC1` (stereo not given)?
D1 antagonist: -34; D1 potentiator: inactive; TRHR enhancer: inactive; TRHR agonist: inactive; D1 ag: inactive

How did CC(C)(C)C(=O)C[n+]1ccc(C(N)=O)cc1 do in these assays?
D1 antagonist: inactive; D1 potentiator: inactive; TRHR enhancer: inactive; TRHR agonist: inactive; D1 ag: inactive

How did CC(C)CNC(=S)N1CCN(c2nc(-c3ccc(Cl)cc3)cs2)CC1 do in these assays?
D1 antagonist: -30; D1 potentiator: inactive; TRHR enhancer: inactive; TRHR agonist: inactive; D1 ag: inactive

How did O=C(O)c1cccc(NC(=O)c2ccccc2NC(=O)c2ccccc2F)c1 do in these assays?
D1 antagonist: inactive; D1 potentiator: inactive; TRHR enhancer: inactive; TRHR agonist: inactive; D1 ag: inactive

Results for Cc1ccc(CNC(=O)Cn2cc3c(n2)-c2c(oc(C(=O)N4CCOCC4)c2C)CC3)cc1 ?
D1 antagonist: inactive; D1 potentiator: inactive; TRHR enhancer: inactive; TRHR agonist: inactive; D1 ag: inactive

Results for COc1cc(CNCc2ccc(SC)cc2)cc(OC)c1 ?
D1 antagonist: inactive; D1 potentiator: inactive; TRHR enhancer: inactive; TRHR agonist: inactive; D1 ag: 33

Results for CCCCn1c(CNC(=O)CCC)nc2ccccc21 ?
D1 antagonist: -34; D1 potentiator: inactive; TRHR enhancer: inactive; TRHR agonist: inactive; D1 ag: inactive

What do the screens show for `COc1ccc(C2/C=C\CN(C(=O)c3ccc(C)cc3)[C@H](Cc3ccccc3)C(=O)N2Cc2ccc(F)cc2)cc1` (stereo not given in full)?
D1 antagonist: -50; D1 potentiator: inactive; TRHR enhancer: inactive; TRHR agonist: inactive; D1 ag: inactive

What do the screens show for `O=C(NC(=S)NCc1ccco1)c1ccccc1`?
D1 antagonist: -31; D1 potentiator: inactive; TRHR enhancer: inactive; TRHR agonist: inactive; D1 ag: inactive

Results for COC(=O)c1sc(S(=O)(=O)NCc2cccs2)c(C(=O)OC)c1C ?
D1 antagonist: inactive; D1 potentiator: inactive; TRHR enhancer: inactive; TRHR agonist: inactive; D1 ag: inactive

Results for CCOc1ccc(NS(=O)(=O)c2ccc(C(=O)N3CCCCCC3)cc2)cc1 ?
D1 antagonist: inactive; D1 potentiator: inactive; TRHR enhancer: inactive; TRHR agonist: inactive; D1 ag: 59.3

What do the screens show for `c1ccc2c(C[C@@H]3CNCCN3CC3CCCCC3)cccc2c1`?
D1 antagonist: inactive; D1 potentiator: inactive; TRHR enhancer: inactive; TRHR agonist: inactive; D1 ag: 116

How did Cc1ccc(Cl)cc1N1CCN(C(=O)c2ccc3nc[nH]c3c2)CC1 do in these assays?
D1 antagonist: inactive; D1 potentiator: inactive; TRHR enhancer: inactive; TRHR agonist: inactive; D1 ag: inactive

What do the screens show for `O=c1[nH]c(SCCOc2ccccc2F)nc2ccccc12`?
D1 antagonist: inactive; D1 potentiator: inactive; TRHR enhancer: inactive; TRHR agonist: inactive; D1 ag: inactive

What do the screens show for `COc1ccc(OCCNS(=O)(=O)c2ccc3oc4ccccc4c3c2)cc1`?
D1 antagonist: inactive; D1 potentiator: inactive; TRHR enhancer: inactive; TRHR agonist: inactive; D1 ag: inactive

How did Cc1cccc(C(=O)NC(=S)Nc2ccccc2C(=O)O)c1 do in these assays?
D1 antagonist: inactive; D1 potentiator: inactive; TRHR enhancer: inactive; TRHR agonist: inactive; D1 ag: inactive

Results for CC1(OC(=O)CCc2ccccc2)C(=O)C=C2C=C3CCCN3C=C2C1=O (stereo not given) ?
D1 antagonist: inactive; D1 potentiator: inactive; TRHR enhancer: inactive; TRHR agonist: inactive; D1 ag: inactive

What do the screens show for `COc1ccc(C(=O)CCNc2cccc(Cl)c2)cc1`?
D1 antagonist: inactive; D1 potentiator: inactive; TRHR enhancer: inactive; TRHR agonist: inactive; D1 ag: inactive

Results for Cn1c(=O)c2c(ncn2CC(COCc2ccccc2)OCc2ccccc2)n(C)c1=O (stereo not given) ?
D1 antagonist: -55; D1 potentiator: inactive; TRHR enhancer: inactive; TRHR agonist: inactive; D1 ag: inactive

What do the screens show for `COc1ccc(CCN=C(N)C(C)c2ccccc2)cc1OC` (stereo not given)?
D1 antagonist: inactive; D1 potentiator: inactive; TRHR enhancer: inactive; TRHR agonist: inactive; D1 ag: inactive

How did CC(C)Cc1ccc(C(C)NC(=O)c2ccc(=O)[nH]c2)cc1 (stereo not given) do in these assays?
D1 antagonist: inactive; D1 potentiator: inactive; TRHR enhancer: inactive; TRHR agonist: inactive; D1 ag: 49
